# Bioassay records deposited in PubChem by National Center for Advancing Translational Sciences (NCATS).
# Most compounds without a hit are left out; they make up all but 2.2% or so of the library.
# FUS yeast rescue: suppressors of FUS proteinopathy in yeast; S. cerevisiae FUS-expressing, growth rescue, OD600, 24 h; Potency, µM (doses to about 76.6 µM), hits mostly activators; 0.24% of 390,000 active;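 further: plate controls were DMSO vehicle for no effect and reference control for full effect; nearly all actives have a fitted effect of over 55% in size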
#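 FUS-expressing yeast, raffinose-pregrown, induced in 2% galactose minimal medium at OD 0.005; compounds in a dilution series, 24hr at 30C. Growth restoration read as absorbance at 600 nm. CP55940 positive control, DMSO negative.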
# Abeta yeast res: A-beta toxicity reversal in yeast; yeast expressing A-beta42, growth rescue, OD600, 48 h; response scale: 0% DMSO, 100% iron-clioquinol control; Potency, µM (top dose mostly 46.1 µM), actives largely listed as activators; 0.063% of 410,000 active; further: nearly all actives have a fitted effect of over 55% in size
#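 Growth rescue measured by 600 nm absorbance after 48 h yeast culture at 30 C with compound. Values normalized between DMSO and an equimolar ferric chloride plus clioquinol control.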
# aSyn rescue: inhibitors of alpha-synuclein toxicity in yeast; Yeast expressing alpha-synuclein, growth rescue, BacTiter-Glo, 24 h; Potency, µM (series often up to 46.1 µM), for the others: top-dose growth rescue (activation), usual class: activators; 0.14% of 370,000 active; further: % of control where 0% means no effect; nearly all actives have a fitted effect of over 65% in size
#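 Screening used galactose-induced yeast with toxic alpha-synuclein levels, exposed to compound for 24 hr at 30 deg C. Cell growth, read with BacTiter-Glo luminescence, gave the measured signal.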
# Mito fusion yeast: mitochondrial division inhibition or fusion activation | S. cerevisiae fusion-defective mutant growth rescue, CellTiterGlo 48 h | Potency, µM (top dose mostly 46.1 µM), inactives show top-dose growth rescue (activation), actives largely listed as activators | 0.23% of 320,000 active | AID 485298; further: % of control where 0% means no effect; nearly all actives have a fitted effect of over 45% in size
#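 S. cerevisiae fusion-defective temperature-sensitive mutants (e.g. fzo1-1, mgm1-5) grown 48 h at 37C in YPEG (ethanol/glycerol non-fermentable) medium with 23 nl compound per well; growth rescue read as CellTiterGlo luminescence.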
# TDP43 rescue: inhibitors of TDP-43 toxicity in yeast; TDP-43 expressing yeast growth rescue, BacTiter-Glo, 24 h; Potency, µM (doses to about 46.1 µM), for inactives: at the top dose growth rescue (activation), actives largely listed as activators; 1.8% of 410,000 active; further: % of control where 0% means no effect; nearly all actives have a fitted effect of over 50% in size
#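 In this qHTS, compounds that restore growth of yeast expressing TDP-43 appear as activators. Cells (OD600=0.02, galactose medium, raffinose-pregrown) are incubated with compound 24 hr at 30 deg C and growth is quantified by BacTiter-Glo.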
# * marks the source's active call; other numbers are inactive results; i = inactive; ? = inconclusive; . = no result shown; [ ] = dose if it differs, or a comment. The call rests on the fitted dose curve; in most records, active means well fitted curve in the direction sought with a large enough effect; inconclusive means small, poorly fitted or top-dose-only effect, or another doubt; inactive means no such curve, though single readings can be large; an effect the other way counts as inactive or inconclusive. Potency means the concentration at half of the fitted maximal effect.
SMILES,FUS yeast rescue,Abeta yeast res,aSyn rescue,Mito fusion yeast,TDP43 rescue
COc1cc(S(=O)(=O)NCCc2c(C)[nH]c3ccccc23)c(C)cc1C,i,i,.,.,14.9%
Cc1cc(Br)ccc1NC(=O)COc1cc(=O)n(C)c2ccccc12,i,i,.,.,-1.8%
CSc1nc(N)n2nc(C(C)(C)C)cc2n1,i,i,-14.7%,-0.4%,17.8µM*
COc1ccc(NC(=O)COC(=O)CCCN2C(=O)c3ccccc3C2=O)cc1Cl,.,i,18.0%,-8.8%,35.5µM*
COc1ccc(S[C@]2(C(=O)N3CCN(c4ncccn4)CC3)CC(=O)N(C(=O)CCc3ccccc3)[C@@H]2c2ccc(OC)cc2)cc1,i,.,.,.,.
CCOc1ccccc1NC(=O)c1cnccn1,i,i,-9.0%,2.9%,11.2µM*
CCCn1c(=O)c2sccc2n2c(CCCC(=O)N3CCN(c4ccc(OC)cc4)CC3)nnc12,i,i,.,.,-4.1%
CN1C[C@@H]2[C@@H]3C(=O)N(Cc4ccccc4)C(=O)[C@@H]3[C@](Cc3ccccc3)(C1=O)N2C(=O)c1ccc(Cl)c(Cl)c1,14.1µM*,i,2.0%,.,-3.5%
Cc1ccc(Cc2c(-c3cccc(Cl)c3)nc3ccc(C)cn23)cc1,i,i,6.1%,.,28.2µM*
COC(=O)[C@]12C[C@H](CC(=O)NCCC(C)C)C(=O)N(Cc3cccc4ccccc34)C1=C[C@H](C(C)(C)C)O[C@@H]2C,22.4µM*,.,.,.,.
S=C(NCc1ccccc1)NCc1ccc(CNC(=S)NCc2ccccc2)cc1,i,i,-2.7%,-4.5%,7.6%
COc1ccc(-c2cc(NC(C)=O)c3ncc(-c4cccc(C(F)(F)F)c4)n3c2)c(OC)c1,?,i,23.1%,.,12.6µM*
N#Cc1c(-c2cccc([N+](=O)[O-])c2)nc2n(c1=O)CCS2,i,?,1.8%,-11.5%,11.2µM*
COc1ccc(-c2nnc(C3CCN(C(=O)c4ccccc4F)CC3)o2)cc1,i,i,.,.,?
c1ccc(Oc2ccc(-c3ccn[nH]3)cc2)cc1,i,i,-27.7%,22.1%,14.1µM*
CC[C@@]1(c2ccccc2OC)ON(c2ccccc2C(F)(F)F)C1=O,i,i,6.5%,-31.6%,17.8µM*
O=c1cc2nc(-c3ccccc3F)nc(SCc3ccc(Br)cc3)n2[nH]1,i,i,.,.,5.5%
O=C(Nc1cc(Cl)cc(Cl)c1)c1cc(S(=O)(=O)NC2CCCC2)ccc1F,i,i,.,.,20µM*
CCC[C@H]1[C@@H](NCc2ccccc2)CC[C@@]23CCCN2C(=O)CCC[C@@H]13,i,.,.,.,.
O=C(Nc1nc2n(n1)C(c1ccc(F)cc1)C=C(c1ccc(Cl)cc1)N2)c1ccc([N+](=O)[O-])cc1 (stereo not drawn),i,i,.,.,0.0%[9.22 µM]
Cc1onc(-c2ccccc2)c1C(=O)OCC(=O)Nc1ccc(OC(F)(F)F)cc1,i,i,-0.4%,8.9%,15.8µM*
O=C(CSc1ccc(-c2ccc(Cl)cc2)nn1)N1CCCc2ccccc21,.,i,12.4%,?,20µM*
COc1ccc(N2CCN(C(=O)COCc3cc(-c4ccc5c(c4)OCO5)on3)CC2)cc1,i,i,0.1%,6.7%,-14.0%
O=[N+]([O-])c1ccc(CNc2cccc(Cl)c2)s1,i,i,?,2.6%,17.8µM*
Cc1ccc(CCNC(=O)c2oc(=O)c3ccccc3c2-c2ccc(C)cc2)cc1,?,i,.,.,?
SMILES,FUS yeast rescue,Abeta yeast res,aSyn rescue,Mito fusion yeast,TDP43 rescue
C=CCOc1c(Br)cc(CNc2ccc(NC(=O)CCC)cc2)cc1OCC,i,?,1.6%,-2.1%,?
Nc1ccc2c(c1)C(=O)N(c1cccc3ccccc13)C2=O,i,i,11.2%,0.3%,14.1µM*
CCCCCCCCN1C(=O)[C@H](CC(=O)NCc2ccc(OC)c(OC)c2)C[C@@]2(C(=O)OC)CCCCC=C12,?,i,16.9%,.,20µM*
CCCNc1nc(Nc2ccc([N+](=O)[O-])cc2)nc(N2CCOCC2)n1,.,.,-2.6%,.,.
O=C(O)C1CCN(c2c([N+](=O)[O-])cc(C(F)(F)F)cc2[N+](=O)[O-])CC1,i,i,3.0%,0.2%,20µM*
Cc1ccc(NC(=S)c2ccccc2)cc1,i,i,-2.1%,15.2%,11.2µM*
CCOC(=O)c1c(NC(=O)c2cc(-c3cccc(Cl)c3)on2)sc(C(C)=O)c1C,i,i,.,.,2.4%
COC(=O)NC(=S)Nc1ccc(Oc2ccc(Cl)cc2Cl)c(Cl)c1,i,i,-19.4%,9.2%,17.8µM*
Cc1ccc2ccc(C(Nc3ccccc3)c3ccc(F)cc3)c(O)c2n1 (stereo not drawn),i,?,-25.7%,.,3.16µM*
Fc1ccc(-c2nc3ccc(Cl)cn3c2Cc2cccc(Cl)c2)cc1,i,i,-1.4%,.,25.3%
CCOC(=O)c1c(NC(=O)CCCOc2ccc(Cl)cc2)sc2c1CCC2,i,i,.,.,8.7%
COc1ccc(CNC(=O)Cc2c(C)c3cc4c(C)coc4c(C)c3oc2=O)cc1,i,i,.,.,13.7%
O=c1oc2cc(O)ccc2cc1-c1ccccc1,i,.,7.6%,19.8%,15.8µM*
Brc1ccc(Oc2nnnn2-c2ccccc2)cc1,i,i,-0.9%,0.4%,15.8µM*
CCCCOCCCNC(=O)C[C@H]1C[C@@]2(C(=O)OC)C(=C[C@H](COCc3ccccc3)O[C@@H]2C)N(Cc2ccco2)C1=O,i,.,.,.,.
CC1=C(c2ccc(C(C)C)cc2)S(=O)(=O)N=C1N1CCN(c2ccccc2F)CC1,?,i,.,.,16.7%
Fc1ccc(NC(=S)Nc2ccc(F)c(Cl)c2)cc1Cl,i,i,-41.4%,-1.2%,14.6%
Cc1ccc2c(c1)c1c(c(=O)n(-c3ccccc3C)c(=O)n1CC(=O)NCCC1=CCCCC1)n2C,i,i,.,.,?
CC(=O)Nc1ccc(NC(=O)c2oc3ccc4c(c3c2C)C(=O)CC(C)(C)O4)cc1,i,i,.,.,24.2%
Cc1cccc(Nc2ncnc3onc(-c4cccc(Cl)c4)c23)c1C,?,i,-1.7%,23.1%,12.6µM*
Cc1cccc(N2CCN(C(=O)CSc3ccsc3[N+](=O)[O-])CC2C)c1 (stereo not drawn),i,?,8.9%,19.8%,17.8µM*
COc1ccc(C(=O)N2CCN(c3cccc(Cl)c3)CC2)cc1,.,i,5.6%,11.9%,?
O=C(Nc1ccc2c(c1)OCO2)OC1CCC12CCC(c1ccccc1)CC2 (stereo not drawn),i,.,.,.,.
O=C(Cc1ccccc1)NC(=S)Nc1ccc(OC(F)F)cc1,i,11.2µM*,-7.1%,0.2%,25.3%
